BH1578 lux ind – inducers of Vibrio cholerae quorum light production without autoinducers, primary screen, BH1578 luxS cqsA deficient, single point; V. cholerae BH1578 lux reporter, luminescence, 6 h; 350,000 compounds, 0.16% hits; activation, % at 18.7 µM; in the data active = activation mostly above about 9.7%, no sharp cut-off
DUSP3 inh – VHR1 phosphatase inhibitors, primary screen, biochemical, absorbance, uHTS; AID 1654, 2009; 290,000 compounds, 0.52% hits; inhibition, % at 13.3 µM; recombinant VHR phosphatase, pNPP absorbance; Dual specificity protein phosphatase 3 (Homo sapiens), P51452; in the data active = inhibition above about 50%
Target sequence (P51452 whole entry, looked up): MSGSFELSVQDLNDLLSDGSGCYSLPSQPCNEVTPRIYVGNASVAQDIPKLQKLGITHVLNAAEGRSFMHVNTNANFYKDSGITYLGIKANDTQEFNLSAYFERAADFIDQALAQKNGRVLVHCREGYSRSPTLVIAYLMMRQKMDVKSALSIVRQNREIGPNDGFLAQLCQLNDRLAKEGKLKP
TcdB inh – TcdB glycohydrolase inhibitors, primary screen, biochemical, single point, plate reader; inhibition, % at 9.99 µM; 350,000 compounds, 0.24% hits; TcdB glycohydrolase enzymatic assay; Toxin B (Clostridioides difficile), P18177; in the data active = inhibition above about 10%
3CLpro inhibitor – SARS-CoV 3CLpro protease inhibitors, primary screen, biochemical, quenched FRET. Replicase polyprotein 1ab (Severe acute respiratory syndrome coronavirus), P0C6X7. recombinant SARS-CoV 3CLpro, quenched FRET peptide cleavage. inhibition, % at 6 µM. 290,000 compounds, 0.14% hits. AID 1706, 2009; in the data active = inhibition above about 12%
CCHF vOTU inh – CCHFV vOTU protease inhibitors, primary screen, biochemical, Pep-AMC substrate, fluorescence; Crimean-Congo hemorrhagic fever virus L polyprotein viral ovarian tumor (vOTU) protease …; inhibition, % at 11.5 µM; 370,000 compounds, 0.55% hits; AID 651958, 2012; in the data active = inhibition above about 30%; note: 0% = vehicle wells with enzyme and 100% = no enzyme wells
SSB-PriA inh – inhibitors of Klebsiella pneumoniae PriA binding to SSB C-terminal tail, primary screen, biochemical, AlphaScreen; 430,000 compounds, 0.6% hits; AlphaScreen SSBct-PriA binding, biotinylated peptide; inhibition, % at 33 µM; in the data active = inhibition mostly above about 37%, no sharp cut-off; inactive = mostly below about 20%;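 note: plate controls were negative control peptide for no effect and reference peptide for full effect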
The depositor's hits bear a star; i = inactive; . = no result given; ! = a repeat was not active. This is a sample that favours compounds with a hit; in the whole collection about 1.3% have one here.

SMILES | BH1578 lux ind | DUSP3 inh | TcdB inh | 3CLpro inhibitor | CCHF vOTU inh | SSB-PriA inh
COc1ccc(OCc2nc(C#N)c(N3CCCC3)o2)cc1 | . | . | . | . | . | 80*
O=[N+]([O-])c1cc(S(=O)(=O)c2ccc(N3CCCCC3)c([N+](=O)[O-])c2)ccc1N1CCCCC1 | 0 | -5 | 6 | 1 | 7 | 42*
COc1ccc2cc(C(=O)C3CCCN(Cc4cnc(N5CCOCC5)s4)C3)ccc2c1 (stereo not drawn) | i | 52* | 2 | 3 | -10 | 10
Cn1c(=O)c2cc(NCc3ccccc3)nnc2n(C)c1=O | 4 | -1 | . | 0 | 96* | 1
COc1cc(CNCCc2c[nH]c3ccccc23)ccc1OCc1ccccc1F | 0 | 17 | 2 | 0 | 0 | 38*
Cc1cc(C)c2c(=O)[nH]c(SCc3ccccc3)nc2n1 | 0 | 4 | 0 | 2 | -7 | -16
Cc1[nH]c2ccccc2c1/C=N/NC(N)=S | 0 | 1 | 0 | -14 | 10 | .
O=C(CSc1nccn1Cc1ccc(Cl)cc1)Nc1ccc2c(c1)OCCO2 | . | . | . | . | . | 42*
Cc1ccc(-n2c(SCc3nc(-c4ccc5c(c4)OCO5)no3)nc3ccccc3c2=O)cc1 | . | . | . | . | . | 3
COc1ccc(S(=O)(=O)NCC(c2cccn2C)N2CCc3ccccc3C2)c(C)c1 (stereo not drawn) | . | . | . | . | . | 13
C=CC(=O)Nc1cccc(N(C)c2ccnc(Nc3ccc(N4CCN(C)CC4)cc3)n2)c1 | i | . | . | . | . | 57*
CCC(NC(=O)c1ccc2c(c1)c(C)c(C)n2Cc1ccc(-c2ccccc2C#N)cc1)c1ccccc1 (stereo not drawn) | . | . | . | . | 11 | .
CN(C)C(CNC(=O)c1cc(-c2ccc(F)cc2)nn1C)c1cn(C)c2ccccc12 (stereo not drawn) | . | . | . | . | . | -7
CCNC(=O)C[C@H]1CC[C@H]2[C@H](COc3ccc(NC(=O)c4ccc5c(c4)OCO5)cc3C(=O)N2C)O1 | . | . | 0 | . | . | .
Cc1nnc(SCc2c(Cl)cccc2Cl)n(N)c1=O | 58* | -2 | -1 | 2 | 5 | -23
CCc1ccc(C(=O)NNC(=O)C2CC(=O)N(Cc3ccccc3)C2)cc1 (stereo not drawn) | i | . | 0 | . | -6 | -9
COC(=O)N1CCC(CNC(=O)C(=O)Nc2ccc(C)c(F)c2)CC1 | . | . | . | . | . | -2
Oc1ccc(/C=N/N2CCN(c3ccccn3)CC2)cc1 | -5 | -8 | 13* | 4 | -9 | .
Cc1ccc(CN2CCCN(Cc3ccc(F)cc3Cl)S2(=O)=O)cc1 | i | 53* | 0 | -5 | 3 | -13
CCOC(=O)c1[nH]cnc1C(=O)O | i | 4 | . | 1 | -5 | -2
Nc1cc2nsnc2cc1Br | 0 | 52* | . | 0 | 97* | 14
Cc1nn2c(NCCCN3CCOCC3)c3c(nc2c1-c1ccccc1)CCC3 | 0 | 8 | . | 2 | 1 | -71
COc1ccc(Cc2nnc(SCC(=O)N(C)CC(=O)Nc3ccc(C)cc3)o2)cc1 | 29* | . | 0 | . | 7 | -11
CS(=O)(=O)c1ccc(N2CCC(Cc3ccccc3)CC2)c([N+](=O)[O-])c1 | . | . | . | . | . | 41*
O=C(NCc1cccnc1)c1ccc(S(=O)(=O)N2CCCC2)cc1 | . | . | . | . | . | -13
SMILES | BH1578 lux ind | DUSP3 inh | TcdB inh | 3CLpro inhibitor | CCHF vOTU inh | SSB-PriA inh
Cc1ccsc1/C=N\NC(=O)CNC(=O)c1ccco1 | . | . | . | . | . | 2
O=C(NC(c1ccccc1)c1ccccc1)N1CCCC1 | . | . | . | . | . | -9
O=C(c1ccc([N+](=O)[O-])o1)N1CCN(Cc2nc(-c3ccc(F)cc3)cs2)CC1 | . | . | . | . | . | 11*
CN(Cc1cc(=O)[nH]c2ccccc12)C(=O)c1ccoc1CSc1ccccc1 | . | . | . | . | . | -14
CC(C)(C)NC(=O)CSCc1ccc(Br)cc1 | 0 | 53* | 2 | -2 | -3 | -11
CC1=NN(c2ccc(Cl)c(C(=O)O)c2)C(=O)C1 | 0 | 13 | -3 | 1 | 16 | -13
COC(=O)c1c(NC(=O)c2cc(OC)c(OC)c(OC)c2)sc2c1CCCC2 | . | . | . | . | . | -3
CCCCCCN1CCS(=O)(=O)N(Cc2ccccc2)C(C(=O)OC)C1 (stereo not drawn) | . | . | . | . | 5 | .
O=C(NCCn1nc(-c2cccs2)n(C2CC2)c1=O)c1cc(-c2ccco2)on1 | . | . | . | . | . | -13
Cc1cc(C(=O)N(CC2CCCO2)c2nc3c(F)cc(F)cc3s2)no1 (stereo not drawn) | . | . | . | . | . | 0
O=C(C[C@H]1C/C=C/C[C@@H](Cc2ccc(F)cc2)C(=O)OC[C@@H]2CCCN2C1=O)NCCO | . | . | . | . | . | 7
CCCCn1c(N)c(N(CCC(C)C)C(=O)c2ccccc2C)c(=O)[nH]c1=O | i | -22 | 2 | -1 | 10 | -6
CCCCCCCCCCCCCCCCSCc1ccc(O)c2ncccc12 | . | . | . | . | . | 59*
COc1ccccc1C1=NN(C(=S)Nc2ccccc2)C(c2ccco2)C1 (stereo not drawn) | 11 | 21 | . | 3 | 3 | 39*!
O=C(NCCSc1ncc(-c2ccccc2)[nH]1)C(=O)Nc1ccccc1[N+](=O)[O-] | . | . | . | . | . | 42*
CCc1ccc(N=c2c([N+](=O)[O-])nn(-c3ccccc3)n2O)cc1 | i | -21 | . | 1 | . | 70*
CC(=O)C1=C(C)Nc2ncnn2C1c1cccc(OCc2ccccc2)c1 (stereo not drawn) | 0 | 53* | 3 | 0 | 15 | -7
Cc1nc2oc(-c3ccccc3)nc2cc1NC(=O)c1ccc(Cl)cc1Cl | . | . | . | . | . | -9
CCN=C1Cn2c(nc3scc(-c4ccccc4)c3c2=O)CN1CC | 17* | 6 | . | -3 | -6 | 2
CCN(CC)C(=O)CSc1nc2c(sc(=S)n2-c2ccccc2)c(=O)n1-c1ccc(OC)cc1OC | 1 | 14 | 2 | 7 | -1 | -6
O=C(Nc1ccc(Nc2ccccc2)cc1)N[C@H]1CC(=O)N(c2ccccc2)C1 | . | . | . | . | . | -4
CCSc1ccc2c(c1)N(CCCN1CCN(C)CC1)c1ccccc1S2 | i | . | -20 | . | 2 | 43*
Cc1cc(=O)n2nc(N3CCC(C(=O)NCc4ccccc4)CC3)sc2n1 | 0 | 52* | 1 | -3 | 8 | 3
COc1cc(C)c(Cl)cc1S(=O)(=O)NC1CC(C)(C)NC(C)(C)C1 | . | 38 | . | -1 | . | .
Oc1cccc2ccc[n+](CC(O)Cn3c4ccccc4c4ccccc43)c12 (stereo not drawn) | i | -10 | . | 12 | 5 | 73*
CN(C)CCCNC(=O)C[C@H]1C[C@H](C(=O)N2CCCCC2)[C@@]2(CCc3ccccc3)c3[nH]c4cc(-c5ccco5)ccc4c3CCN2C1=O | -1 | . | 4 | . | -14 | 46*
CC(=O)Nc1ccc(Nc2nc(-c3ccccn3)cs2)cc1 | . | . | . | . | . | 90*
N#Cc1sc2nc(-c3ccccc3)cc(-c3ccco3)c2c1N | -1 | 5 | . | -2 | 59* | -2
COc1cc(NC(=O)NC[C@H]2CN(c3ccc(F)cc3)C(=O)O2)cc(OC)c1OC | . | . | . | . | . | -1
C[C@H](NC(=O)c1nc[nH]c1C(=O)N1CCN(C(=O)OC(C)(C)C)CC1)C(=O)OCc1ccccc1 | -1 | 13 | 0 | -4 | 8 | -11
